Assay outcomes (PubChem)
An excerpt weighted towards active compounds, which were near 2.3% of everything screened.
M1 ag: human M1 muscarinic receptor agonists, primary screen, Fluo-8 calcium fluorescence, CHO-K1 cells, HTS; activation, % at 3 µM; CHO-K1 hM1, agonist mode; 0% DMSO, 100% acetylcholine EC100; 0.33% of 360,000 active; Muscarinic acetylcholine receptor M1 (Homo sapiens), P11229;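 active means activation above the run's mean compound activation plus 3 SD, cut at about 16% in these data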;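 further: peak over basal fluorescence ratio within a 140 s kinetic read after compound addition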
Target sequence (P11229 whole entry, looked up): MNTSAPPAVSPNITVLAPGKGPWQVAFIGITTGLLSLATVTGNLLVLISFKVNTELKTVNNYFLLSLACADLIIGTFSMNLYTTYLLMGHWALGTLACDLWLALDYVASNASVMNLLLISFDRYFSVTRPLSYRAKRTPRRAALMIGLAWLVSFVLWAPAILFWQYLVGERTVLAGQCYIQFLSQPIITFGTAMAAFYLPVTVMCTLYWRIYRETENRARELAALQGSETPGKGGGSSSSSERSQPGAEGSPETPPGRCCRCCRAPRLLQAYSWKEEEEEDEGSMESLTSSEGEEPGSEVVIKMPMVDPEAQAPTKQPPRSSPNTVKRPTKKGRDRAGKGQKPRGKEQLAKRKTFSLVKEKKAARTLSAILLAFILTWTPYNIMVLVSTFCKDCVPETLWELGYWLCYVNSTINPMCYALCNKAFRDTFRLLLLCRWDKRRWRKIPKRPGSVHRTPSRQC
CHO-K1 Ca antag: M1 antagonist counterscreen hit in parental CHO-K1 cells; ATP-induced calcium, Fluo-8 fluorescence; inhibition, % at 3 µM; 0.6% of 360,000 active; AID 602250;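 active means inhibition above a per-plate cutoff, the plate's mean sample inhibition plus 3 SD, cut at about 24% in these data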;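 further: 0% = DMSO plus EC80 ATP and 100% = DMSO alone without ATP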
M1 ag parental: counter-screen for M1 agonists: effect in parental CHO-K1 cells; 0.48% of 360,000 active; activation, % at 3 µM; Fluo-8 calcium fluorescence; scaled to maximal ATP response, vehicle zero; in the data active means activation above about 15%;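 further: untransfected CHO-K1 host cells lacking M1 receptor as counterscreen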
CHO-K1 Ca PAM: nonselective calcium activators in parental CHO-K1 cells, primary screen, counter-screen for M1 PAM project, cell-based, Fluo-8 calcium fluorescence, full deck, 1536-well; ATP EC20; 0% at ATP EC20, 100% at ATP max; activation, % at 3 µM; 0.02% of 360,000 active;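 active means activation above the run cutoff, the mean activation of all test compounds plus 3 SD, cut at about 40% in these data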;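 further: peak over basal fluorescence ratio in a 140 s read after ATP addition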
M1 PAM: human M1 muscarinic receptor positive allosteric modulators, primary screen, CHO-K1 cells, Fluo-8 calcium fluorescence, 1536-well. 0.088% of 360,000 active. Muscarinic acetylcholine receptor M1 (Homo sapiens), P11229. AID 588819, 2011. CHO-K1 hM1, ACh EC20; 0% = ACh EC20, 100% = maximal ACh. activation, % at 3 µM; in the data active means activation above about 19%, passing the limit was not always enough
M1 antag: human M1 muscarinic receptor antagonists, primary screen, CHO-K1 cells, Fluo-8 calcium fluorescence, 1536-well | Muscarinic acetylcholine receptor M1 (Homo sapiens), P11229 | 1.3% of 360,000 active | inhibition, % at 3 µM | CHO-K1 hM1, ACh EC80 antagonist | AID 588852, 2011;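 active means percent inhibition above its own plate's cutoff, namely the mean of that plate's compound wells plus 3 SD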;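 further: peak over basal fluorescence ratio during 140 s after agonist addition; 0% = ACh EC80 plus DMSO and 100% = DMSO alone without agonist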
* = called active by the depositor; . = not tested or not shown; ! = a repeat was not active.

SMILES | M1 ag | CHO-K1 Ca antag | M1 ag parental | CHO-K1 Ca PAM | M1 PAM | M1 antag
COCC1CCN(C(=O)c2cc(COc3cccc4cnccc34)on2)CC1 | 2 | 10 | 15 | 1 | -6 | 11
O=C(C1CCCN(S(=O)(=O)c2cccs2)C1)N1CCN(C2CCCCC2)CC1 (stereo not drawn) | -10 | -3 | 0 | -4 | -17 | 17*
N#CCCN(C(=O)COC(=O)C1CCN(S(=O)(=O)c2ccccc2C(F)(F)F)CC1)c1ccccc1 | -6 | -15 | 4 | 9 | 0 | 4
COC(=O)c1ccc(NC(=O)CCc2nnc3ccc(N4CCC5(CC4)OCCO5)nn23)cc1 | -7 | -7 | 1 | 13 | 5 | -8
CCN(CC)Cc1ccccc1Sc1ccccc1 | -7 | 4 | 0 | 9 | -26 | 98*
COc1ccc(S(N)(=O)=O)cc1C(=O)OCC(=O)N1c2ccccc2NC(=O)C1(C)C | 2 | -5 | 0 | -6 | 13 | -11
CCOC(=O)N(C)[C@H]1C[C@H]2c3[nH]c4ccccc4c3CCN2C[C@H]1[C@H](C)O | -9 | 5 | 2 | 18 | 7 | -4
CN(C)Cc1ccccc1CCc1ccccc1 | -9 | 0 | 0 | -3 | -25 | 60*
Cn1c(N)c(C(=O)CSc2n[nH]c(-c3ccccc3)n2)c(=O)n(C)c1=O | -3 | -14 | 0 | 12 | 8 | 1
CC1(C2(O)CCCCC2)NCCc2ccccc21 (stereo not drawn) | -3 | 6 | 0 | -3 | 2 | -4
CCOC(=O)C1CCN(c2ncnc3c(C)csc23)CC1 | 6 | 17 | 15* | -26 | -23 | 40*
Cc1occc1C(=O)NNC(=O)CN1C(=O)NC2(CCCCC2)C1=O | 1 | 14 | 0 | -12 | 5 | -3
Cn1cnc2c1c(=O)n(CC(O)CO)c(=O)n2C (stereo not drawn) | 0 | 6 | 0 | 2 | -9 | 29*
CCOC(=O)Nc1ccc2c(c1)N(C(=O)OCCN(C)C)c1ccccc1CC2 | -12 | 4 | 1 | 14 | -26 | 31*!
COc1ccc(NC(=O)c2ccccc2Oc2ccccc2)c(OC)c1 | 5 | -19 | 0 | 36 | -1 | -14
CC(C)(O)C#Cc1ccc(CN2CCN(C3CCCCC3)C(CCO)C2)cc1 (stereo not drawn) | -11 | 10 | 4 | -3 | -27 | 25*
COCc1c(C(=O)OCC(=O)N2c3ccccc3CC2C)oc2ccccc12 (stereo not drawn) | -1 | 24* | 0 | -7 | 9 | 9
COc1ccccc1-c1nnc(SCC(=O)Nc2ccc(N3CCOCC3)cc2)n1N | 3 | -5 | 2 | 13 | 3 | -2
COc1ccc2[nH]c(=O)c(CN(Cc3cccs3)S(=O)(=O)c3cccc4nsnc34)cc2c1 | -3 | -13 | 9 | 4 | -13 | 32*
O=C(NC1CCCC1)C(c1cccnc1)N(C(=O)c1csnn1)c1ccccc1 (stereo not drawn) | -3 | -11 | 0 | 10 | 13 | -17
O=Nc1nc2ncccn2c1-c1ccccc1 | 1 | -7 | 1 | 9 | 2 | -6
O=C(c1cccc(C(F)(F)F)c1)C1CCCN(Cc2cccn2-c2ncccn2)C1 (stereo not drawn) | -11 | -9 | 3 | 34 | -28 | 13
O=C(CSc1ccsc1[N+](=O)[O-])NC1CCCC1 | -8 | 26* | -1 | -14 | 10 | 1
COc1ccc2noc3c2c1C(=O)c1ccccc1-3 | 72* | 26* | 22* | -28 | -26 | 22
CCC1CCCCN1CCCNC(=O)CCCOc1cc(=O)n(C)c2ccccc12 (stereo not drawn) | -10 | -6 | 0 | 20 | -29 | 49*
SMILES | M1 ag | CHO-K1 Ca antag | M1 ag parental | CHO-K1 Ca PAM | M1 PAM | M1 antag
Cc1ccc(C(C)(C)C)cc1S(=O)(=O)Nc1cccc(C(=O)N2CCN(c3ccccn3)CC2)c1 | 10 | -1 | 3 | -14 | -2 | 8
O=S(=O)(c1ccc2nc(N3CCN(c4ccccc4F)CC3)ccc2c1)N1CCCCC1 | -1 | 25* | 2 | -6 | -3 | 3
CCC(C)NCCOCCOc1cc(C)c(Cl)c(C)c1 (stereo not drawn) | -7 | -1 | 1 | 10 | -25 | 54*
NNC(=O)c1sccc1OCc1ccc(Cl)cc1Cl | -2 | 4 | 7 | 1 | -3 | 5
O=C(O)c1ccc2c(=O)n(-c3ccc(F)cc3)c(=S)[nH]c2c1 | -1 | -7 | 0 | 14 | 23 | 38*
CCc1ccc(OCC(=O)NNC(=O)CNC(=O)c2ccc(Br)o2)cc1 | -2 | -10 | -1 | -1 | 6 | -8
Cc1ccc(-c2nnc(NC(=O)c3ccco3)s2)cc1 | -1 | -2 | 2 | 0 | 5 | -5
COc1ccc(NS(=O)(=O)c2cccc(C(=O)NCC(c3ccc(OC)cc3)N3CCCC3)c2)cc1 (stereo not drawn) | -5 | 9 | 5 | -2 | 2 | -4
O=C(/C=C/c1ccccc1)c1ccc2c(c1)OCO2 | -2 | -4 | 1 | 16 | 17 | -4
COc1ccccc1-c1cnc(C(O)c2ccc(Cl)c(Cl)c2)[nH]1 (stereo not drawn) | 1 | 4 | 2 | 0 | -3 | -2
CCN1C(=O)c2ccccc2Sc2ccc(C(=O)NCCCN(CC(C)C)CC(C)C)cc21 | -9 | -27 | 0 | 11 | -4 | -4
COCCNC(=O)C1CCC(Cn2c(=S)[nH]c3ccccc3c2=O)CC1 (stereo not drawn) | 1 | 30* | 0 | -2 | 2 | 1
CCN(CC)c1ccc(C=C2SC(=S)NC2=O)cc1 | 111* | 21 | 15 | -6 | -36 | 83*
CC(=O)Nc1cc(-c2ccc(N(C)C)cc2)cn2c(-c3ccc(F)c(Cl)c3)cnc12 | 4 | 15 | 6 | -6 | -6 | 5
COc1ccc(OC)c(C2C(C#N)=C(N)Oc3c2c(C)nn3-c2ccc(C)cc2)c1 (stereo not drawn) | -2 | 28* | 0 | -8 | -4 | -16
CCCCn1c(N)c(N(CC(C)C)C(=O)CCN2C(=O)C3CC=CCC3C2=O)c(=O)[nH]c1=O (stereo not drawn) | -4 | 3 | 0 | 6 | 3 | -6
CCCCCCCCNc1ncnc2[nH]ncc12 | 2 | -2 | 4 | 3 | -8 | 21
